Source: PubChem
Shown are actives, neighbours in structure and some others; about 2.5% of the full set was active somewhere.
EBV LMP1 NFkB: reduces LMP1-driven NF-kappaB luciferase signal | LMP1-induced NF-kappaB luciferase reporter cells, luminescence | inhibition, % at 12.5 µM | AID 504558 | 0.69% of 350,000 active; in the data active means inhibition above about 41%
TWEAK-Fn14 inh: blocks TWEAK-Fn14 interaction in a reporter cell assay; TWEAK-stimulated Fn14 reporter cells, luciferase luminescence, 8 h; inhibition, % at 10 µM; 2% of 360,000 active; in the data active means inhibition above about 50%
EWS-Fli block: blocks EWS/Fli oncoprotein-driven transcription. 0.67% of 350,000 active. AID 651661. inhibition, % at 12.6 µM. A673 NR0B1-luciferase reporter, viability-normalised;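 active means mean inhibition of at least 50% after viability correction, with every replicate also passing that limit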;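 further: firefly luciferase signal divided by Alamar Blue viability fluorescence both relative to DMSO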
LGR2 antag: inhibitors of bursicon-induced Drosophila LGR2 receptor cAMP signaling; HEK293 LGR2, CRE-luciferase, bursicon-stimulated, 4 h; 0.35% of 380,000 active; AID 720647; inhibition, % at 9.99 µM;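 active means drop in luminescence signal, shown as inhibition above about 50% in the replicate tests, limit read from the data, passing the limit was not always enough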;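 further: agonist challenge used bursicon conditioned medium at about half maximal strength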
TROY NFkB inh: inhibitors of TROY-dependent NF-kB signaling; Q293 LMP1-TROYcd NF-kB luciferase reporter, 4 h; inhibition, % at 10 µM; 0.98% of 360,000 active;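 active means compounds whose plate-normalised and pattern-corrected inhibition of the luciferase reporter signal at the single screening dose is 50% or more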
A number is an active result; i = inactive; ? = inconclusive; nt = no result given.

SMILES	EBV LMP1 NFkB	TWEAK-Fn14 inh	EWS-Fli block	LGR2 antag	TROY NFkB inh
CCOc1ccccc1NC(=O)c1cccc(NC(=O)c2ccco2)c1	i	88.4	nt	nt	i
CN(C)CCCC1(c2ccc(F)cc2)OCc2cc(C#N)ccc21 (stereo not given)	54	i	i	i	i
COc1cc(OC)cc(C(=O)N2CCCc3ccccc32)c1	i	52	i	i	i
O=C(Nc1ccc(F)cc1)Nc1cc(OCC(F)(F)F)cc(OCC(F)(F)F)c1	i	54	nt	i	53
Cc1ccc(-c2nnc(-c3ccccc3Br)o2)cc1	i	57	i	?	i
CCCc1cc(C(=O)Nc2sc3c(c2C#N)CCC3)no1	i	99.9	i	i	i
C[C@@H]1CN([C@@H](C)CO)C(=O)c2cc(N(C)C)ccc2O[C@@H](C)CCCCO[C@@H]1CN(C)C(=O)Nc1ccc(C(F)(F)F)cc1	nt	nt	i	i	nt
CN(c1ccccc1)S(=O)(=O)c1cccc(NC(=O)c2ccc3ncsc3c2)c1	i	76	i	i	63
C[C@]12c3[nH]c4ccc(Cl)cc4c3CCN1C(=O)[C@@H](CC(=O)NCC13CC4CC(CC(C4)C1)C3)C[C@@H]2C(=O)N1CCCCC1	i	61	i	i	i
COc1ccc(CN(C)C[C@H]2OCCCC[C@H](C)Oc3ccc(NS(=O)(=O)c4ccc(OC)cc4)cc3C(=O)N([C@H](C)CO)C[C@H]2C)cc1	nt	nt	i	i	nt
O=C([C@H]1[C@H](CO)[C@H]2Cn3c(cccc3=O)[C@H]2N1CC1CCCCC1)N1CCOCC1	nt	nt	nt	i	nt
C[C@@H](NC(=O)[C@H]1[C@H](CO)[C@H]2Cn3c(cccc3=O)[C@@H]1N2Cc1ccccc1)c1ccccc1	nt	nt	i	i	nt
COc1ccc(CNC(=O)CN2C(=O)C(c3ccccc3)Oc3cccnc32)cc1 (stereo not given)	i	i	i	i	i
Cc1ccccc1OCc1nnc(SCC(=O)Nc2ccc3nc(SCC(=O)NC(C)(C)C)sc3c2)n1C	i	89	nt	nt	nt
O=C(NC1CC2CCCC(C1)N2S(=O)(=O)c1ccccc1)c1ccco1 (stereo not given)	i	i	nt	i	i
O=S(=O)(Nc1ccc2c(c1)OCCO2)c1cccs1	i	90	i	i	74
Cc1cn([C@@H](CCCCNC(=O)OC(C)(C)C)C(=O)NCCCCCCCCCCC(=O)N2CCN(C(=O)OC(C)(C)C)CC2)nn1	i	87.7	nt	nt	70.4
O=C(CC(Nc1ccc(Cl)cc1Cl)C(=O)O)c1ccccc1 (stereo not given)	i	95	i	i	87
O=C(CSc1nnc(-c2ccc3c(c2)OCCO3)o1)N1CCCC1	i	70	nt	nt	i
Cc1nn(-c2ccccc2)c(Cl)c1/C=N/Nc1ccc(S(=O)(=O)Nc2ccccc2C(=O)O)cc1[N+](=O)[O-]	i	i	nt	i	52.1
CC1(C)CNc2cc(N)ccc2S1	i	51	i	i	51
O=C(c1cc(=O)c2ccccc2o1)N1CCCc2ccccc21	i	52	nt	nt	i
COc1ccc(NC(=O)N(C)C[C@H]2Oc3ccc(NS(=O)(=O)c4cn(C)cn4)cc3C(=O)N([C@@H](C)CO)C[C@@H]2C)cc1	nt	nt	i	i	nt
O=C(Nc1cccc(C(F)(F)F)c1)Nc1ccc(N2CCCC2)c(S(=O)(=O)Nc2ccccc2Cl)c1	i	80	nt	i	i
CC(C)C[C@H](CO)Nc1nc(Nc2cccc(Cl)c2)c2ncn(C(C)C)c2n1	i	78.7	i	i	i
SMILES	EBV LMP1 NFkB	TWEAK-Fn14 inh	EWS-Fli block	LGR2 antag	TROY NFkB inh
O=C(Cc1ccccn1)NCC[C@@H]1CC[C@H](NS(=O)(=O)c2ccc(F)cc2)[C@H](CO)O1	nt	nt	i	i	nt
C[C@@H]1CN([C@@H](C)CO)C(=O)c2cc(NC(=O)NC3CCCCC3)ccc2O[C@@H]1CN(C)Cc1ccc(-c2ccccc2)cc1	nt	nt	i	i	nt
C[C@@H]1CCCCO[C@@H](CN(C)C)[C@@H](C)CN([C@H](C)CO)C(=O)c2cc(NC(=O)CCCN(C)C)ccc2O1	nt	nt	i	i	nt
Cc1noc(C)c1NC(=O)Nc1ccc2c(c1)C(=O)N([C@H](C)CO)C[C@@H](C)[C@@H](CN(C)CC1CCCCC1)OCCCC[C@H](C)O2	nt	nt	i	i	nt
Cc1ccc(OCC(=O)NNc2c3ccccc3nc3ccccc23)cc1	i	72	i	i	i
C[C@@H]1CN([C@@H](C)CO)C(=O)Cc2cc(NS(C)(=O)=O)ccc2O[C@@H]1CN(C)Cc1ccc(C(=O)O)cc1	nt	nt	i	i	nt
O=C(C[C@@H]1CC[C@@H]2[C@H](COC[C@@H](O)CN2C(=O)c2ccccc2)O1)N1CCOCC1	nt	nt	i	i	nt
CC(C)NC(=O)N(C)C[C@@H]1Oc2ccc(NS(=O)(=O)c3ccc(F)cc3)cc2C(=O)N([C@@H](C)CO)C[C@H]1C	nt	nt	i	i	nt
CCNC(=O)Nc1ccc2c(c1)C(=O)N(C)[C@@H]1CC[C@@H](CC(=O)N[C@H](C)c3ccccc3)O[C@H]1CO2	nt	nt	i	i	nt
COc1ccc(CCn2c(N)c(C(=O)NCc3ccco3)c3nc4ccccc4nc32)cc1OC	i	i	nt	nt	i
O=C(NCCCCc1ccccc1)c1cccc(NC(=O)C2CCCCC2)c1	i	i	i	i	i
